From PubChem BioAssay AID1159580 (chemical genetic matrix, 2015)
The campaign covered roughly 5,500 compounds. About 2,000 (36%) were called active. Inconclusive results (about 18%) are left out. No stated cut-off is given here; in the data, active means normalized growth mostly below about 0.91 (no sharp cut-off); inconclusive means no clear call, values can overlap the other calls; inactive means mostly above about 0.92. The list shows a part of the results.

Assay: chemical genetic growth profiling, strain panel (AID 1159580);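 further: tested at 20 µM; growth read once vehicle control cultures reached saturation at 30 °C; 1 = growth at the plate median or of vehicle wells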
Conditions: growth OD

Measured: normalized growth

CCC(=O)O[C@]1(C(=O)CCl)[C@@H](C)CC2C3CCC4=CC(=O)C=C[C@]4(C)[C@@]3(F)[C@@H](O)C[C@@]21C (stereo partly specified)
inactive: S. cerevisiae deletion strains, locus YJR043C, strain POL32, stronger effect = lower value 0.982 | S. cerevisiae deletion strains, locus YJR066W, strain TOR1, stronger effect = lower value 0.952 | S. cerevisiae deletion strains, locus YKL009W, strain mrt4, stronger effect = lower value 1.01 | S. cerevisiae deletion strains, locus YKL068W, stronger effect = lower value 0.972 | S. cerevisiae deletion strains, locus YKL085W, strain MDH1 (second series), stronger effect = lower value 0.985 | S. cerevisiae deletion strains, locus YKL085W, strain MDH1, stronger effect = lower value 0.985 | S. cerevisiae deletion strains, locus YKL160W, strain elf1, stronger effect = lower value 1.02 | S. cerevisiae deletion strains, locus YKL190W, strain CNB1, stronger effect = lower value 0.981 | S. cerevisiae deletion strains, locus YKR001C, strain vps1, stronger effect = lower value 0.988 | S. cerevisiae deletion strains, locus YKR026C, strain gcn3, stronger effect = lower value 1.03 | S. cerevisiae deletion strains, locus YKR091W, strain srl3, stronger effect = lower value 1.02 | S. cerevisiae deletion strains, locus YLL001W, strain dnm1, stronger effect = lower value 1.02 | S. cerevisiae deletion strains, locus YLL026W, stronger effect = lower value 1.01 | S. cerevisiae deletion strains, locus YLL041C, strain sdh2, stronger effect = lower value 1.01 | S. cerevisiae deletion strains, locus YLR027C, strain aat2, stronger effect = lower value 1.02 | S. cerevisiae deletion strains, locus YLR039C, strain RIC1, stronger effect = lower value 0.959 | S. cerevisiae deletion strains, locus YLR058C, strain SHM2, stronger effect = lower value 0.983 | S. cerevisiae deletion strains, locus YLR102C, strain apc9, stronger effect = lower value 0.985 | S. cerevisiae deletion strains, locus YLR113W, strain HOG1, stronger effect = lower value 0.982 | S. cerevisiae deletion strains, locus YLR221C, strain rsa3, stronger effect = lower value 1.03 | S. cerevisiae deletion strains, locus YLR258W, strain gsy2, stronger effect = lower value 1.02 | S. cerevisiae deletion strains, locus YLR262C, strain YPT6 (second series), stronger effect = lower value 1.02 | S. cerevisiae deletion strains, locus YLR262C, strain YPT6, stronger effect = lower value 0.941 | S. cerevisiae deletion strains, locus YLR268W, strain sec22, stronger effect = lower value 0.961 | S. cerevisiae deletion strains, locus YLR320W, strain mms22, stronger effect = lower value 1.04 | S. cerevisiae deletion strains, locus YLR330W, strain CHS5, stronger effect = lower value 0.971 | S. cerevisiae deletion strains, locus YLR342W, strain FKS1 (second series), stronger effect = lower value 0.999 | S. cerevisiae deletion strains, locus YLR342W, strain FKS1, stronger effect = lower value 1.02 | S. cerevisiae deletion strains, locus YLR357W, strain rsc2, stronger effect = lower value 1.05 | S. cerevisiae deletion strains, locus YLR370C, strain arc18, stronger effect = lower value 1.02 | S. cerevisiae deletion strains, locus YLR371W, strain rom2, stronger effect = lower value 0.976 | S. cerevisiae deletion strains, locus YLR384C, strain iki3, stronger effect = lower value 1.04 | S. cerevisiae deletion strains, locus YLR418C, strain cdc73, stronger effect = lower value 0.969 | S. cerevisiae deletion strains, locus YML016C, strain PPZ1, stronger effect = lower value 0.988 | S. cerevisiae deletion strains, locus YML032C, strain rad52, stronger effect = lower value 0.985 | S. cerevisiae deletion strains, locus YML120C, strain ndi1, stronger effect = lower value 1 | S. cerevisiae deletion strains, locus YML124C, strain tub3, stronger effect = lower value 0.993 | S. cerevisiae deletion strains, locus YMR058W, strain fet3, stronger effect = lower value 1.02 | S. cerevisiae deletion strains, locus YMR078C, strain ctf18, stronger effect = lower value 0.983 | S. cerevisiae deletion strains, locus YMR125W, strain sto1, stronger effect = lower value 1.02 | S. cerevisiae deletion strains, locus YMR129W, stronger effect = lower value 1.02 | S. cerevisiae deletion strains, locus YMR205C, strain PFK2, stronger effect = lower value 1.04 | S. cerevisiae deletion strains, locus YMR223W, strain ubp8, stronger effect = lower value 0.982 | S. cerevisiae deletion strains, locus YMR231W, strain pep5, stronger effect = lower value 1.02 | S. cerevisiae deletion strains, locus YMR263W, strain SAP30, stronger effect = lower value 0.987 | S. cerevisiae deletion strains, locus YMR307W, strain GAS1, stronger effect = lower value 0.87 | S. cerevisiae deletion strains, locus YNL067W, strain RPL9B, stronger effect = lower value 0.992 | S. cerevisiae deletion strains, locus YNL071W, strain lat1, stronger effect = lower value 1.02 | S. cerevisiae deletion strains, locus YNL183C, strain NPR1, stronger effect = lower value 0.935 | S. cerevisiae deletion strains, locus YNL209W, strain ssb2, stronger effect = lower value 1.01 | S. cerevisiae deletion strains, locus YNL233W, strain BNI4, stronger effect = lower value 1.01 | S. cerevisiae deletion strains, locus YNL248C, strain rpa49, stronger effect = lower value 1.02 | S. cerevisiae deletion strains, locus YNL250W, strain rad50, stronger effect = lower value 0.988 | S. cerevisiae deletion strains, locus YNL271C, strain bni1, stronger effect = lower value 0.963 | S. cerevisiae deletion strains, locus YNL298W, strain CLA4, stronger effect = lower value 0.964 | S. cerevisiae deletion strains, locus YNL307C, strain MCK1, stronger effect = lower value 0.987 | S. cerevisiae deletion strains, locus YNL322C, strain KRE1 (second series), stronger effect = lower value 1.03 | S. cerevisiae deletion strains, locus YNL322C, strain KRE1, stronger effect = lower value 0.988 | S. cerevisiae deletion strains, locus YNR049C, strain mso1, stronger effect = lower value 1.01 | S. cerevisiae deletion strains, locus YNR052C, strain pop2, stronger effect = lower value 0.988 | S. cerevisiae deletion strains, locus YOL006C, strain TOP1, stronger effect = lower value 0.958 | S. cerevisiae deletion strains, locus YOL012C, strain htz1 0.831 | S. cerevisiae deletion strains, locus YOL147C, strain pex11, stronger effect = lower value 0.986 | S. cerevisiae deletion strains, locus YOR001W, strain rrp6, stronger effect = lower value 1.03 | S. cerevisiae deletion strains, locus YOR061W, strain CKA2, stronger effect = lower value 0.978 | S. cerevisiae deletion strains, locus YOR069W, strain VPS5, stronger effect = lower value 0.978 | S. cerevisiae deletion strains, locus YOR070C, strain gyp1, stronger effect = lower value 1.02 | S. cerevisiae deletion strains, locus YOR080W, strain dia2, stronger effect = lower value 1.03 | S. cerevisiae deletion strains, locus YOR083W, strain WHI5, stronger effect = lower value 1.02 | S. cerevisiae deletion strains, locus YOR106W, strain vam3, stronger effect = lower value 1.02 | S. cerevisiae deletion strains, locus YOR136W, strain idh2, stronger effect = lower value 0.995 | S. cerevisiae deletion strains, locus YOR144C, strain elg1, stronger effect = lower value 0.997 | S. cerevisiae deletion strains, locus YOR184W, strain ser1, stronger effect = lower value 0.986 | S. cerevisiae deletion strains, locus YOR231W, strain MKK1, stronger effect = lower value 0.959 | S. cerevisiae deletion strains, locus YOR265W, strain rbl2, stronger effect = lower value 1.02 | S. cerevisiae deletion strains, locus YOR270C, strain vph1, stronger effect = lower value 0.984 | S. cerevisiae deletion strains, locus YOR290C, strain snf2, stronger effect = lower value 1.02 | S. cerevisiae deletion strains, locus YOR316C, strain cot1, stronger effect = lower value 0.991 | S. cerevisiae deletion strains, locus YPL051W, strain arl3, stronger effect = lower value 1.02 | S. cerevisiae deletion strains, locus YPL055C, strain LGE1, stronger effect = lower value 1.01 | S. cerevisiae deletion strains, locus YPL078C, strain atp4, stronger effect = lower value 1.02 | S. cerevisiae deletion strains, locus YPL106C, strain sse1, stronger effect = lower value 1.06 | S. cerevisiae deletion strains, locus YPL240C, strain hsp82, stronger effect = lower value 1.01 | S. cerevisiae deletion strains, locus YPL241C, strain CIN2, stronger effect = lower value 0.981 | S. cerevisiae deletion strains, locus YPL256C, strain CLN2, stronger effect = lower value 0.961 | S. cerevisiae deletion strains, locus YPR119W, strain clb2, stronger effect = lower value 0.981 | S. cerevisiae deletion strains, locus YPR141C, strain kar3, stronger effect = lower value 0.967 | S. cerevisiae deletion strains, locus YPR163C, strain tif3, stronger effect = lower value 0.956 | S. cerevisiae deletion strains, locus YPR167C, strain met16, stronger effect = lower value 0.978 | S. cerevisiae deletion strains, strain wtn01, stronger effect = lower value 0.998 | S. cerevisiae strains, strain wild type, stronger effect = lower value 0.98
